Data taken from ChEMBL document CHEMBL1961873, “Compounds: GSK PKIS; Assays: Nanosyn kinase panel” (2012).

Columns and labels:
[1] = molecular target: T1, Inhibitor of nuclear factor kappa-B kinase subunit epsilon (Homo sapiens) (UniProt Q14164); settings: at 1 µM;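 further: reported values are averaged percent inhibition figures against human IKKε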
T1 sequence (whole entry): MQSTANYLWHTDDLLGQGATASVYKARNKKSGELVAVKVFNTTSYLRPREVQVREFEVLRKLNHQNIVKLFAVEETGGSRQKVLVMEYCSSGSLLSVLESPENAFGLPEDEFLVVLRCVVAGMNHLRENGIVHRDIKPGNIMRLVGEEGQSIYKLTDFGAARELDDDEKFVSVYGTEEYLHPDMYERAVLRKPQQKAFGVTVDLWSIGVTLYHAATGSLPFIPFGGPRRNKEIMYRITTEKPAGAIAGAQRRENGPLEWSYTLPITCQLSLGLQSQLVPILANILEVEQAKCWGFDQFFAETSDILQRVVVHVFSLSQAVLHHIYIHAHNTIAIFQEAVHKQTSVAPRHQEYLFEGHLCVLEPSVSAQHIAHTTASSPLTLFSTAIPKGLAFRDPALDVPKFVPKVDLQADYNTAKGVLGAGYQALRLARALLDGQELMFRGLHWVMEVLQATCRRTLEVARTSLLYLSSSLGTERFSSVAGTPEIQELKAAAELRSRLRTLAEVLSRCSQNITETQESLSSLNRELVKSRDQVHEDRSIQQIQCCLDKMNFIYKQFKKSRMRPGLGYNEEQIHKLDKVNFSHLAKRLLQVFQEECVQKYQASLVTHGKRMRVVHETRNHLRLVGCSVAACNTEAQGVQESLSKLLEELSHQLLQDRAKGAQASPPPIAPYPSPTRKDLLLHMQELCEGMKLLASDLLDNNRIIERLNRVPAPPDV

[2] = molecular target: T2, Serine/threonine-protein kinase Nek1 (Homo sapiens) (UniProt Q96PY6); settings: at 0.1 µM
T2 sequence (whole entry): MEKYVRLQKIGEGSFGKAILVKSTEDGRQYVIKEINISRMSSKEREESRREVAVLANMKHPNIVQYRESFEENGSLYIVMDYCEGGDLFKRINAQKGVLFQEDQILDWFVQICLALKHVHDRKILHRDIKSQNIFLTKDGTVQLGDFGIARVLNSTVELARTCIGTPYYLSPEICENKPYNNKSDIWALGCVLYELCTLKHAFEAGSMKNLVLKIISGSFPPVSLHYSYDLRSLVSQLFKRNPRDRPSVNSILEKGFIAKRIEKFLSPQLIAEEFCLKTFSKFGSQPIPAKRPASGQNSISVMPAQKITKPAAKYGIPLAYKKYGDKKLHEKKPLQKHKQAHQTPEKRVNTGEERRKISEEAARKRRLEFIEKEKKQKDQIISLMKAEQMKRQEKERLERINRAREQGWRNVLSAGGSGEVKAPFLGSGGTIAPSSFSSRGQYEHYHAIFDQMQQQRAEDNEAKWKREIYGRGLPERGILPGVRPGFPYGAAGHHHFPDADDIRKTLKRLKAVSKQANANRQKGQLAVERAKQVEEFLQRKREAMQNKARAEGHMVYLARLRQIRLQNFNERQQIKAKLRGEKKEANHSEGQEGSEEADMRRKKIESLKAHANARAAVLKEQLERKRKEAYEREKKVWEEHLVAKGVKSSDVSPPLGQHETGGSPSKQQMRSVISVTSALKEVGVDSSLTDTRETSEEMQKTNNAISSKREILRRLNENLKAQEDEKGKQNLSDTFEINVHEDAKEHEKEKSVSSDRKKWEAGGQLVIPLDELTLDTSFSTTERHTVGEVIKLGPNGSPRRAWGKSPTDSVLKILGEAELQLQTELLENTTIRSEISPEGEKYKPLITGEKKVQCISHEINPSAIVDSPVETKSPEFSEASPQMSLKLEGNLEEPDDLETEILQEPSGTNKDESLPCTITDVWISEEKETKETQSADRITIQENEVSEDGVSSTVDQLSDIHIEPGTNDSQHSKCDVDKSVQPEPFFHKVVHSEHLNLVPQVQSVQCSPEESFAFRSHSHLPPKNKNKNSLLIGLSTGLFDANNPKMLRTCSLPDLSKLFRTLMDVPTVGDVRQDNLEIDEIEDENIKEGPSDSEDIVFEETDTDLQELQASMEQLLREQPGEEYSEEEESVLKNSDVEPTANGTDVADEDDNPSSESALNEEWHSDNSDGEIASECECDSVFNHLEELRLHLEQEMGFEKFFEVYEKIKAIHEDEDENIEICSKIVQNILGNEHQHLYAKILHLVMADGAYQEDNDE

[3] = molecular target: T2, Serine/threonine-protein kinase Nek1 (Homo sapiens); settings: at 1 µM
[4] = molecular target: T3, Serine/threonine-protein kinase Nek2 (Homo sapiens) (UniProt P51955); settings: at 0.1 µM
T3 sequence (whole entry): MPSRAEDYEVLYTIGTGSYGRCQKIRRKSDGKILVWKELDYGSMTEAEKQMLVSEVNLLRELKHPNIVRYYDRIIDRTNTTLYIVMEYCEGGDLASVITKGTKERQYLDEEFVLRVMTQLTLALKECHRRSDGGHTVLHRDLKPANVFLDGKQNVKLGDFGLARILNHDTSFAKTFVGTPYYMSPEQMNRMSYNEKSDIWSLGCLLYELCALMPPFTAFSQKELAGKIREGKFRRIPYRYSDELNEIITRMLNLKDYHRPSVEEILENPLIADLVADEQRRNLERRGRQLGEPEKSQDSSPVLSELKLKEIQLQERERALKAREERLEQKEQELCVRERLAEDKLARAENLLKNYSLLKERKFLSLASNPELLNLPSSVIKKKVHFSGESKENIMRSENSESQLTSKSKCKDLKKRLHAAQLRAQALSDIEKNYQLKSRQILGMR

[5] = molecular target: T3, Serine/threonine-protein kinase Nek2 (Homo sapiens); settings: at 1 µM
[6] = molecular target: Serine/threonine-protein kinase Nek6 (Homo sapiens) (UniProt Q9HC98); settings: at 0.1 µM
Serine/threonine-protein kinase Nek6 (Homo sapiens), sequence (Q9HC98 whole entry): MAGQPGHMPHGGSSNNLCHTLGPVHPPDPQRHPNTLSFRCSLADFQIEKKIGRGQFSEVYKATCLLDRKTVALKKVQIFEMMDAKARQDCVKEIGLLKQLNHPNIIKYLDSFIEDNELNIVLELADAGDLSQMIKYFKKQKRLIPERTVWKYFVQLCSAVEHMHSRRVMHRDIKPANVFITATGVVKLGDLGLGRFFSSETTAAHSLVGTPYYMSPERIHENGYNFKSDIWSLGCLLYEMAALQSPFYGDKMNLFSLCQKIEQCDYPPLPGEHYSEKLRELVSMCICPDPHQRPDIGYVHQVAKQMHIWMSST

[7] = molecular target: Serine/threonine-protein kinase Nek6 (Homo sapiens) (UniProt Q9HC98); settings: at 1 µM
[8] = molecular target: Serine/threonine-protein kinase Nek7 (Homo sapiens) (UniProt Q8TDX7); settings: at 0.1 µM
Serine/threonine-protein kinase Nek7 (Homo sapiens), sequence (Q8TDX7 whole entry, looked up): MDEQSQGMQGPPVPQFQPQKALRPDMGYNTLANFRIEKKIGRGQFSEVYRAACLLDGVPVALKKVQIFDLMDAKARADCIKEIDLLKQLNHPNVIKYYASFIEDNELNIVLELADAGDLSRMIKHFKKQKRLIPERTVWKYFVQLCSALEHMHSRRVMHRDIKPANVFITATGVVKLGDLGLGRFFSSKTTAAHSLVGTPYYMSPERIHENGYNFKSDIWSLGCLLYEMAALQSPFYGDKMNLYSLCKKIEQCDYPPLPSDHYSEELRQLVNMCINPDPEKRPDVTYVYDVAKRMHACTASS

[9] = molecular target: Serine/threonine-protein kinase Nek7 (Homo sapiens) (UniProt Q8TDX7); settings: at 1 µM
[10] = molecular target: T4, Serine/threonine-protein kinase Nek9 (Homo sapiens) (UniProt Q8TD19); settings: at 0.1 µM;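 further: reported value is the mean percent inhibition of NEK9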
T4 sequence (whole entry): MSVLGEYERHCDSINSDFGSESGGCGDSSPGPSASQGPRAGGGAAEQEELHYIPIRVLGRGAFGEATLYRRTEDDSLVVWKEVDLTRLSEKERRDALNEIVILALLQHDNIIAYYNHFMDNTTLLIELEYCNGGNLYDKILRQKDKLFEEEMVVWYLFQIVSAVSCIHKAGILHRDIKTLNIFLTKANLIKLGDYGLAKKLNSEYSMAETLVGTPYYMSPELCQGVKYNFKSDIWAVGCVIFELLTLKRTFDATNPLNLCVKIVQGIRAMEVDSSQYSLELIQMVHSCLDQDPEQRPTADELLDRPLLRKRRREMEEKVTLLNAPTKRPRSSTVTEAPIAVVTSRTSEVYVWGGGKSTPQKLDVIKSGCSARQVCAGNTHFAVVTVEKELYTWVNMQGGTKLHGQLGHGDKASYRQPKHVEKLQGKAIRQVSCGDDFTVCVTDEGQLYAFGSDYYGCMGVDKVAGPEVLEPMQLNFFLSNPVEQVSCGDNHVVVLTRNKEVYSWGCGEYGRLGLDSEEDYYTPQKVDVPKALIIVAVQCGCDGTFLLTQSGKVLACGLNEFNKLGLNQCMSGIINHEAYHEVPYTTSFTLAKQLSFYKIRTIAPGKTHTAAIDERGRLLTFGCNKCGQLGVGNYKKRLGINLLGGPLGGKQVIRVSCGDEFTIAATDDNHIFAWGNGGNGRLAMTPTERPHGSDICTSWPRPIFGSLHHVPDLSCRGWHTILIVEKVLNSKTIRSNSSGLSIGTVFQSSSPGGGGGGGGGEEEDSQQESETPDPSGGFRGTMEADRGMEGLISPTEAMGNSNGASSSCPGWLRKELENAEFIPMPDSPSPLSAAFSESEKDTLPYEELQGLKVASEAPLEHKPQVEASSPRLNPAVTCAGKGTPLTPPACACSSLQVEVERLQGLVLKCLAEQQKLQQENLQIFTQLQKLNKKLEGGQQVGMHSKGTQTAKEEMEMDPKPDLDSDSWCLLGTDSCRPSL

SMILES | inhibition [1] | inhibition [2] | inhibition [3] | inhibition [4] | inhibition [5] | inhibition [6] | inhibition [7] | inhibition [8] | inhibition [9] | inhibition [10]
COC(=O)Nc1nc2ccc(Oc3ccc(NC(=O)Nc4cc(C(F)(F)F)ccc4F)cc3)cc2s1 | -1.19% | 1.14% | 1.38% | -0.09% | 0.69% | -1.08% | -4.58% | 1.35% | 0.53% | -1.57%
CS(=O)(=O)Nc1ccc(-c2ccc3c(NC(=O)C4CC4)n[nH]c3c2)cc1 | 2.67% | 1.54% | -3.13% | 4.81% | 3.7% | 1.17% | -2.29% | 4.35% | 2.55% | 2.89%
O=C(O[C@H]1CN[C@H](C#Cc2cc3ncnc(Nc4ccc5c(ccn5Cc5cc(F)ccc5F)c4)c3s2)C1)N1CCOCC1 | 3.8% | 2.94% | 1.91% | 2.01% | 7.68% | 4.81% | 1.23% | 4.67% | 3.63% | 4.24%
OCCCNc1nccc(-c2c(-c3ccc(F)cc3)nn3cc(C(F)(F)F)ccc23)n1 | 0.15% | -0.37% | 0.3% | 2.83% | 2.24% | 4.06% | -0.92% | 2.99% | -4.27% | 7.44%
COc1cc2c(cc1Nc1nc(Nc3cccc(F)c3C(N)=O)c3cc[nH]c3n1)N(C(=O)CN1CCN(C(C)C)CC1)CC2 | 2.31% | 2.53% | 6.64% | 2.3% | 2.17% | 1.18% | 1.05% | 3.3% | 6.3% | 0.4%
CN1CCC(n2cnc(-c3ccc(F)cc3)c2-c2ccnc(NCCO)n2)CC1 | 9.51% | 2.52% | 3.44% | 5.2% | 5.72% | 3.54% | 5.15% | 2.96% | 3.39% | 5.09%
CN(C)CCNC(=O)Nc1ccc(N(C)c2ccnc(Nc3ccc(CS(C)(=O)=O)cc3)n2)cc1 | 6.21% | 0.66% | 2.81% | 5.18% | -2.7% | 3.4% | 3.93% | 3.07% | 2.78% | 0.16%
Fc1ccc(Nc2nccc(-c3c(-c4ccc(C(F)(F)F)cc4)nn4ncccc34)n2)cc1F | 4.2% | 1.24% | 1.72% | 4.93% | 4.4% | -0.59% | 0.48% | 3.33% | 2.76% | 4.79%
FC(F)(F)CNc1nccc(-c2cnn3ncccc23)n1 | 0.44% | 2.31% | 0.95% | 3.06% | 2.24% | 0.83% | 0.6% | -1.64% | 1.79% | 4.65%
COc1cccc(Nc2nccc(-c3cnn4ncccc34)n2)c1 | 18.1% | 3.3% | 18.3% | 4.5% | 5.64% | 3.79% | 1.04% | -0.48% | 4.19% | 10.7%
CS(=O)(=O)CCNCc1ccoc1-c1ccc2ncnc(Nc3ccc(OCc4ccccc4)cc3)c2c1 | 0.42% | 0.71% | 2.1% | 1.71% | 0.9% | 1.71% | 0.7% | 0.9% | 1.09% | -0.36%
O=C(O[C@H]1CN[C@H](C#Cc2cc3ncnc(Nc4ccc5c(cnn5Cc5ccccc5)c4)c3s2)C1)N1CCOCC1 | 2.35% | 1.14% | -0.05% | 0.17% | 0.04% | -0.55% | 1.2% | -1.22% | 1.45% | -1.71%
Cc1c2ccc(N(C)c3ccnc(Nc4cccc(S(N)(=O)=O)c4)n3)cc2nn1C | 6.19% | 3.11% | 4.82% | 6.4% | 19.9% | 0.7% | 0.72% | 5.3% | 3.13% | 9.14%
O=C(Nc1n[nH]c2nnc(-c3cccnc3)cc12)C1CC1 | 0.84% | 0.17% | 1.72% | 0.71% | -2.27% | -0.09% | -0.1% | 0.09% | 1.6% | 7.25%
COc1c(C(N)=O)cc(-c2ccc(Cl)cc2)cc1-c1ccc(S(N)(=O)=O)cc1 | 5.47% | 2.17% | 4.16% | 6.76% | 5.43% | 0.6% | 1.71% | 4.31% | 10.4% | 4.85%
CCOc1ccc2c(-c3ccnc(Nc4cc(OC)cc(C(F)(F)F)c4)n3)cnn2n1 | 26.5% | 1.06% | 2.42% | 1.26% | 0.94% | -0.49% | 1.7% | 2.79% | 2.42% | 3.87%
